From PubChem
In the library only some 1.7% were active in any assay of this set; here they are far more common.
Glioma ERSR ind: qHTS for Inducers of the Endoplasmic Reticulum Stress Response (ERSR) in Human Glioma: qHTS; Potency, µM, for inactives: at the top dose activation, usual class: activators; U87-MG GRP78 promoter luciferase reporter, 16 h; AID 602332, 2012; 420,000 compounds, 0.02% hits; note: series mostly up to about 76 µM; % of control where 0% means no effect; nearly all actives have a fitted effect of over 35% in size
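Stably transfected U87-MG human glioma cells carrying a GRP78-based luminescent sensor were seeded at 1000 cells/well, pin-dosed with compounds and incubated 16 h. Luciferase reagent was then added, and end-point luminescence was read after 10 min at room temperature.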
TrxR1 substrate: qHTS Assay for Substrates of Mammalian Selenoprotein Thioredoxin Reductase 1 (TrxR1): qHTS; purified TrxR1 substrate turnover, NADPH consumption readout; Thioredoxin reductase 1, cytoplasmic (Rattus norvegicus), O89049; AID 588456, 2011; 390,000 compounds, 0.01% hits; Potency, µM (titrated, usually from 114 µM), without a hit: top-dose activity change, negative = substrate turnover; note: % is set by controls: 0 for no effect and ±100 for the full control effect; nearly all actives have a fitted effect of over 50% in size
Target sequence (O89049 whole entry, looked up): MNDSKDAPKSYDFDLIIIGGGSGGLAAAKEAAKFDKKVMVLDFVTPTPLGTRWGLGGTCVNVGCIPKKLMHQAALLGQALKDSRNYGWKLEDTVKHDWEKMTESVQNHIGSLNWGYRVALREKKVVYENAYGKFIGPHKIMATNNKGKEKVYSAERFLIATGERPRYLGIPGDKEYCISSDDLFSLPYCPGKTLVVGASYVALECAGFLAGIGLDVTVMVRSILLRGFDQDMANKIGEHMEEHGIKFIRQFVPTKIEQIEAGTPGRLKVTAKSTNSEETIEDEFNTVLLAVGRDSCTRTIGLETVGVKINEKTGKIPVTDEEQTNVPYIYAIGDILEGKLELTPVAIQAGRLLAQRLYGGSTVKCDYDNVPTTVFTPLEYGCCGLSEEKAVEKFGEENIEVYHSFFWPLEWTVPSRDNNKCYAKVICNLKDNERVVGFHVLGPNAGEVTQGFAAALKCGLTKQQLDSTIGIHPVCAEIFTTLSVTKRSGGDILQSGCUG
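Rat TrxR1, dispensed at 90 nM, was prereduced with 400 uM NADPH (final) for 5 min at ~22 deg C, then incubated with compound 15 min before 400 uM selenite. A first-read NADPH fluorescence drop versus no-compound background flagged substrates.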
rTrxR1 inhibitor: qHTS Assay for Inhibitors of Mammalian Selenoprotein Thioredoxin Reductase 1 (TrxR1): qHTS | 390,000 compounds, 1% hits | Potency, µM (titrated, usually from 114 µM), without a hit: at the top dose activity change, negative = inhibition, hits mostly inhibitors | recombinant rTrxR1, NADPH fluorescence consumption, selenite substrate | Thioredoxin reductase 1, cytoplasmic (Rattus norvegicus), O89049; note: % is set by controls: 0 for no effect and ±100 for the full control effect; nearly all actives have a fitted effect of over 65% in size
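Rat TrxR1 (90 nM in the dispensed reagent) was pre-reduced with 400 uM NADPH for 5 min at room temperature, then incubated with compound for 15 min. After 400 uM selenite was added, NADPH fluorescence (Ex 340/Em 450 nm) was followed for 8 min.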
Apoferritin bind: qHTS Assay for Identification of Novel General Anesthetics; Potency, µM (top dose mostly 77.5 µM), without a hit: top-dose activity change, negative = displacement, most hits filed as inhibitors; 350,000 compounds, 0.074% hits; apoferritin/1-aminoanthracene competitive binding, fluorescence; note: % is set by controls: 0 for no effect and ±100 for the full control effect; nearly all actives have a fitted effect of over 20% in size
Target sequence (P02791 2-175 limits assumed): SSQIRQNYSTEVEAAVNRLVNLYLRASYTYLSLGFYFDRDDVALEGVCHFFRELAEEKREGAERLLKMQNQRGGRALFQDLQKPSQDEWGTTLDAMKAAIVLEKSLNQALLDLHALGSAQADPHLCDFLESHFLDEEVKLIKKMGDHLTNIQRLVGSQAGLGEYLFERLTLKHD
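Apoferritin-based anesthetic binding model; compound displacement of fluorescent 1-AMA measured as endpoint fluorescence after 10 minutes at room temperature, scaled to free-ligand and complex controls.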
12-LOX inh: Primary qHTS assay for inhibitors of human arachidonate 12S-lipoxygenase (ALOX12): Round 2 | purified 12hLO, xylenol orange hydroperoxide absorbance | Polyunsaturated fatty acid lipoxygenase ALOX12 (Homo sapiens), P18054 | Potency, µM (top dose mostly 108 µM), for the others: top-dose activity change, negative = inhibition, most hits filed as inhibitors | 580,000 compounds, 1.1% hits; note: % is set by controls: 0 for no effect and ±100 for the full control effect
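Purified human 12hLO at 150 nM in 25 mM Hepes, 0.01% Triton X-100, pH 7.0, preincubated 15 min at room temperature with compound. Reaction started with 40 uM arachidonic acid, 30 min at room temperature. Hydroperoxide measured by Fe-xylenol orange, 573/405 nm absorbance ratio.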
IDH1 R132H inh: qHTS for Inhibitors of mutant isocitrate dehydrogenase 1 (IDH1): qHTS. 390,000 compounds, 0.093% hits. IDH1-R132H enzyme, NADPH consumption, diaphorase/resazurin fluorescence. Potency, µM (titrated, usually from 76.6 µM), inactives show top-dose activity change, negative = inhibition, usual class: inhibitors. AID 602179, 2012; note: % is set by controls: 0 for no effect and ±100 for the full control effect; nearly all actives have a fitted effect of over 65% in size
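IDH1-R132H (0.5 ug/mL dispensed) in pH 7.5 Tris buffer was preincubated 30 min with compound, then given a substrate mix of 0.016 mM NADPH and 2 mM alpha-KG for 80 min at room temperature; remaining NADPH was read by diaphorase/resazurin fluorescence.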
Numbers without * were called inactive; i = inactive; ? = inconclusive; nt = no result shown; ! = not active in a repeat; [ ] = dose if it differs, or a comment. Calls come from the whole dose curve; as a rule, active = well fitted curve in the direction sought with a large enough effect; inconclusive = small, poorly fitted or top-dose-only effect, or another doubt; inactive = no such curve, though single readings can be large; an effect the other way counts as inactive or inconclusive. Potency is the fitted concentration of half-maximal effect.

SMILES	Glioma ERSR ind	TrxR1 substrate	rTrxR1 inhibitor	Apoferritin bind	12-LOX inh	IDH1 R132H inh
CCN1CCN(C(=O)CS(=O)Cc2nc(-c3cccc(C)c3)oc2C)CC1 (centres undefined)	-7%	12%	?	-9%	-20%	3%
Cc1cc(C(C)(C)C)cc(C)c1Cn1c2[n+](c3ccc(C(F)(F)F)cc31)CCCCC2	-15%	2%[57.1 µM]	-6%[57.1 µM]	?	35µM*	-10%
S=C(Nc1cccc2ccccc12)Nc1cccc2ccccc12	3%	89%	30%	nt	-23%	5%
BrC(=C\c1ccccc1)/C=N/Nc1ccc2nncn2n1	8%	-10%	18µM*	-12%	-12%	0%
O=C(CCCSc1ccccc1)Nc1nc2ccc(F)cc2s1	nt	nt	nt	nt	-9%	nt
O=C(CSc1nnc(-c2ccc(Cl)cc2)n1Cc1ccco1)N1CCCCC1	nt	nt	nt	nt	-61%	nt
O=C(NC(NC(=O)c1ccccc1F)c1ccc(Br)cc1)c1ccccc1F	nt	nt	nt	nt	-18%	nt
CC(C)CN1C(=O)/C(=C/c2cccs2)NC1=S	-4%	-3%	14µM*	-14%	?	10%
COc1cc(-c2nnc(SCC(=O)Oc3ccccc3Cl)o2)cc(OC)c1OC	22µM*	-6%	2%	-9%	0%	0%
O=C(Nc1ccccc1Cl)C(Cl)C(=O)c1ccccc1 (centres undefined)	?	4%[57.1 µM]	13%[57.1 µM]	-22%	20µM*	12%
OCCN1CCN(C(c2ccccc2Cl)c2sc3nc(-c4ccco4)nn3c2O)CC1 (centres undefined)	-2%	1%[57.1 µM]	5%[57.1 µM]	3%	-10%	-18%
CC(=O)c1ccc(NS(=O)(=O)c2cccc(C(=O)Nc3ccccc3C(=O)O)c2)cc1	-4%	-1%	-3%	-7%	32µM*	-12%
COc1ccc(CNC(=O)[C@@H]2CCC[C@@H](NC3CCC3)CN(C)C(=O)C2)cc1	nt	nt	nt	nt	32%[176 µM]	nt
CC(=O)C1=C(O)C(=O)N(CCN2CCOCC2)C1c1ccccc1 (centres undefined)	-7%	-3%	50µM*	-9%	?	4%
Cc1c(C(=O)N(Cc2nc3ccccc3c(=O)[nH]2)C(C)C)oc2ccc(Br)cc12	nt	nt	nt	nt	45µM*	nt
COc1cc2[nH]c(Cl)c([N+](=O)[O-])c2cc1OC	-5%	3%	1.4µM*	4%	-6%	8%
CC1=C[C@@H](CNC(=O)C2CC2)[C@H](C(C)C)C[C@H]1CC(=O)NC1CCCC1	nt	nt	nt	nt	0%[176 µM]	nt
COC(=O)[C@]12C[C@H](CC(=O)NCCC(C)C)C(=O)N(Cc3ccc4c(c3)OCO4)C1=C[C@H](COCc1ccccc1)O[C@@H]2C	nt	nt	nt	nt	5%	nt
CC1(c2ccccc2)N(Cc2ccccc2C#N)C(=O)OC12CCN(Cc1ccccc1F)CC2 (centres undefined)	nt	nt	nt	nt	-9%	nt
O=C(NC1CCCCC1)c1ccc(CS(=O)Cc2ccccc2Cl)o1 (centres undefined)	-2%	4%	?	7%	1%	16%
Cc1ccc(-c2csc(NC(=O)c3cccc(N4C(=O)CCC4=O)c3)n2)o1	-2%	2%	20µM*	-11%	nt	0%
COC(=O)c1cc(-c2c(C)oc3cc(OC(C)C)ccc3c2=O)c(C)o1	-3%	-6%	6%	?	-28%	0%
O=C(C1=C(O)C(=O)N(c2nncs2)C1c1ccc(F)cc1)c1cccs1 (centres undefined)	nt	nt	nt	nt	-58%	nt
O=S1(=O)Nc2c(ccc3cccnc23)-c2ccccc21	?	-2%	10%	-9%	nt	11%
CCCn1nc(C(=O)Oc2ccc3c(C)cc(=O)oc3c2)c2ccccc2c1=O	-1%	702%	50µM*	184%	-16%	3%
SMILES	Glioma ERSR ind	TrxR1 substrate	rTrxR1 inhibitor	Apoferritin bind	12-LOX inh	IDH1 R132H inh
O=C1CC2(CCN(C(=O)[C@@H]3CCCN3)CC2)CN1Cc1ccc(F)c(F)c1	nt	nt	nt	nt	-12%	nt
Fc1ccc(-c2c[nH]c(=S)n2Cc2ccccc2)cc1	-4%	5%	-2%	-5%	50µM*	0%
CCCSc1ccccc1C(=O)Nc1cccc(C)c1C	nt	nt	nt	nt	25µM*	nt
CCC1(C2CCN(C(=O)c3cc4ccccc4o3)CC2)NC(=O)N(CCc2scnc2C)C1=O (centres undefined)	1%	nt	nt	nt	14%	nt
COCCOC1CN(C2CCN(C(=O)c3cccc(C)c3)CC2)C12CCCCC2 (centres undefined)	nt	nt	nt	nt	43%	nt
Cc1cc(O)c(C=O)c2c1C(=O)Oc1c(COC(=O)/C=C/C(=O)O)c(O)c(C(=O)O)c(C)c1O2	-7%	nt	nt	-14%	nt	nt
O=c1c(C(c2ccc(Br)cc2)c2c(O)nc3n(c2=O)CCCS3)c(O)nc2n1CCCS2	-1%	?	7.1µM*	4%	0%	0%
O=C(CCN1C(=O)c2ccccc2Sc2ncccc21)Nc1ccc(F)cc1	-2%	-6%	7.1µM*	7%	-27%	0%
O=C(c1ccc(F)cc1)N1CCC(OCC2CC2)C1 (centres undefined)	nt	nt	nt	nt	3%	nt
Cc1cc(OCCN2CCC(Cc3ccccc3)CC2)ccc1[N+](=O)[O-]	0%	-2%	11%	?	6.3µM*	7%
O=C1OC(c2ccc(F)cc2)=C/C1=C\c1ccc(O)cc1	2%	2%	?	-7%	?	-4%
Cc1cc(C)cc(C(=O)N2CCCCCC2)c1	-6%	7%	16%	13µM*	-12%	4%
COCC(=O)OCC(=O)N1N=C(c2ccc(Cl)cc2)CC1c1ccco1 (centres undefined)	-3%	5%[57.1 µM]	11%[57.1 µM]	-9%	-24%	17%
Cc1ccc(S(=O)(=O)NC(=O)NN2CC3CCCC3C2)cc1 (centres undefined)	3%	5%	6%	-5%	3.1µM*!	9%
COc1ccc(C(=O)NC(=S)NNC(=O)c2ccccc2O)cc1	-2%	7%[57.1 µM]	-8%[57.1 µM]	-1%	-17%	2%
N=C1/C(=C/c2ccc(-c3cccc(C(=O)O)c3)o2)C(=O)N=C2SC(CC(=O)N3CCOCC3)=NN12	8%	?	-26%	6%	-20%	6%
CCNC(=O)C1(C)CCCN(Cc2cccc(Oc3ccccc3)c2)C1 (centres undefined)	3%	nt	nt	nt	nt	nt
COc1ccc(/C=N\Nc2ccccc2[N+](=O)[O-])c(C(=O)O)c1OC	3%	-17%	2%	0%	-5%	0%
Cc1ccc2c(CN(C)Cc3ccco3)cc(=O)oc2c1	nt	nt	nt	nt	-23%	nt
COc1ccc2c(c1)O/C(=C\c1ccco1)C2=O	0%	1%[57.1 µM]	-6%[57.1 µM]	-1%	31%	0%
CC(=O)CC1OC(=O)C(Br)=C1NCc1ccccc1 (centres undefined)	-11%	3%	14µM*	-13%	-25%	0%
Cc1ccc(-n2nc3ccc(N)cc3n2)cc1Cl	-10%	22%	36%	78%	0%	0%
COc1ccccc1CCC(=O)N1CCC2(CC1)NC(=O)N(c1cccc(F)c1)N2	nt	nt	nt	nt	10µM*	nt
